Results from ChEMBL document CHEMBL1157539, “Thousands of chemical starting points for antimalarial lead identification” (Nature, 2010).

Test system: Plasmodium falciparum
Experiment: GSK_TCMDC: Inhibition of Plasmodium falciparum 3D7 in whole red blood cells, using parasite LDH activity as an index of growth. Test compounds present at 2uM
Assay type: functional

Structure (SMILES) | Inhibition
Cc1ccc(F)c(C(=O)Nc2cccc(-c3nn4ccccc4c3-c3ccnc(Nc4cccc(F)c4)n3)c2)c1F | 98%
O=C(NCCN1CCOCC1)c1ccc(N2CCC(Oc3ccc4ccccc4c3)CC2)nc1 | 92%
COc1ccc2ccccc2c1C=NN=c1cc(C)[nH]c2cc(C(F)(F)F)ccc12 | 92%
Cc1cccc2nc(-c3ccc(-c4cccc(NC(=O)Nc5ccsc5)c4)s3)[nH]c12 | 100%
CN1CCN(c2ccnc3ccc(NC(=O)Cc4ccc(-c5ccncc5)c5ccccc45)cc23)CC1 | 100%
COc1cc(/C=N/Nc2nc(Nc3ccccc3)nc(Nc3ccccc3)n2)ccc1OCc1ccccc1[N+](=O)[O-] | 98%
COc1ccc2nccc([C@@H](O)CN3CCC(NCCOc4ccc(F)cc4F)CC3)c2c1.O=C(O)C(=O)O | 100%
Cl.O=S(=O)(Nc1cc2c(cc1OCCCN1CCCCC1)CCNCC2)c1ccc(-c2ccc(Cl)cc2)cc1 | 100%
Cc1cc(-c2ccc(O)c(CNC3CCCCC3)c2)cnc1N | 100%
CCCCOc1cc(CNCCCCCCNCc2cc(OCCCC)cc3ccccc23)c2ccccc2c1.CS(=O)(=O)O | 100%
CC(=O)N/N=C/[C@H](CCc1ccccc1)NC(=O)[C@H](CC(C)C)NC(=O)c1ccc(OCCN2CCOCC2)cc1 | 96%
COc1ccc(O)cc1/C=N/Nc1ccnc2cc(Cl)ccc12 | 100%
c1ccc(-c2cccnn2)cc1 | 98%
O=C(Nc1ccc2c(c1)CN(Cc1ccc(N3CCCC3)o1)CCC2)c1cncs1.O=CO | 84%
